Source: PubChem BioAssay
HP1b chromo inh: HTS for Inhibitors of HP1-beta Chromodomain Interactions with Methylated Histone Tails | Chromobox protein homolog 1 (Homo sapiens), P83916 | AlphaScreen HP1-beta / biotin-H3K9me3 peptide binding | Potency, µM (titrated, usually from 114 µM), for inactives: at the highest dose activity change, negative = inhibition, usual class: inhibitors | 390,000 tested, 0.56% active; note: nearly all actives have a fitted effect of over 70% in size
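Compound inhibition of the preformed complex between 50 nM HP1-beta and 50 nM biotinylated H3K9me3 peptide was read by AlphaScreen. Buffer was PBS pH 7.4 with 0.01% Tween-20. Incubations ran 30 min at room temperature, with 10 ug/mL donor/acceptor beads.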
G9a block: qHTS Assay for Inhibitors of Histone Lysine Methyltransferase G9a; G9a H3K9 monomethylation, AlphaScreen, 2 h; Histone-lysine N-methyltransferase EHMT2 (Homo sapiens), Q96KQ7; Potency, µM (titrated, usually from 102 µM), for inactives: top-dose activity, negative = inhibition, usual class: inhibitors; 350,000 tested, 8.8% active; note: % is set by controls: 0 for no effect and ±100 for the full control effect; nearly all actives have a fitted effect of over 75% in size
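G9a (20 nM) was preincubated 15 min with compound, then reacted 2 h at room temperature with 500 nM biotin-H3K9 peptide and 20 µM SAM. Monomethyl-H3K9 detected by AlphaScreen using anti-H3K9me1 antibody.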
JMJD2A Tudor inh: qHTS Assay for Inhibitors of JMJD2A-Tudor Domain. Lysine-specific demethylase 4A (Homo sapiens), O75164. AlphaScreen JMJD2A-Tudor / H3K4me3 peptide binding. Potency, µM (highest dose often 114 µM), inactives show at the highest dose activity change, negative = inhibition, usual class: inhibitors. 390,000 tested, 4.4% active; note: % is set by controls: 0 for no effect and ±100 for the full control effect; nearly all actives have a fitted effect of over 50% in size
Sfp inh: qHTS Assay for Inhibitors of Bacillus subtilis Sfp phosphopantetheinyl transferase (PPTase); Biochemical Sfp PPTase activity, qHTS; Potency, µM, inactives show largest response in the series, negative = inhibition, usual class: inhibitors; 310,000 tested, 3.5% active;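 note: the enzyme is Sfp with the accession as filed and its product quenches rhodamine fluorescence; 0% = enzyme reaction without inhibitor and -100% = no enzyme wells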
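Fluorescence-quenching assay: 15 nM Sfp-PPTase preincubated 15 min at room temperature with compound, then 5 uM rhodamine-CoA and 12.5 uM BHQ-2-labelled YbbR peptide added. Fluorescence (ex 525/em 598 nm) read at start and after 30 min; difference gives rate.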
BAZ2B block: qHTS Assay for Inhibitors of BAZ2B; Potency, µM (titrated, usually from 114 µM), for inactives: at the top dose activity change, negative = inhibition, hits mostly inhibitors; AlphaScreen BAZ2B-H3K14Ac peptide displacement; Bromodomain adjacent to zinc finger domain protein 2B (Homo sapiens), Q9UIF8; 360,000 tested, 4.4% active; AID 504333, 2011; note: % is set by controls: 0 for no effect and ±100 for the full control effect; nearly all actives have a fitted effect of over 60% in size
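AlphaScreen luminescence quantifies BAZ2B engagement of H3K14Ac peptide; the protein and biotinylated peptide are both at 50 nM final, buffer PBS pH 7.4 with 0.01% Tween-20, all steps at room temperature.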
Starred values were filed as active, the others as inactive; u = inconclusive; x = no result given; [ ] = another dose, or the depositor's remark. An excerpt weighted towards active compounds, which were near 12% of everything screened. Calls come from the whole dose curve; as a rule, active = well fitted curve in the direction sought with a large enough effect; inconclusive = small, poorly fitted or top-dose-only effect, or another doubt; inactive = no such curve, though single readings can be large; an effect the other way counts as inactive or inconclusive. Potency is the fitted concentration of half-maximal effect.

SMILES | HP1b chromo inh | G9a block | JMJD2A Tudor inh | Sfp inh | BAZ2B block
Nc1ncnc2c1ncn2[C@@H]1O[C@H](CNCc2cccc(C#Cc3ccccc3)c2)[C@@H](O)[C@H]1O | 25.2% | x | -20.1% | x | x
Cc1ccccc1C(=O)NC(=S)Nc1ccccc1[N+](=O)[O-] | -1.5% | u | -5.5% | -9.4% | u
N#Cc1c(Cl)nc(N/N=C/c2ccccc2)c(Cl)c1Cl | 18.8% | -24.4%[59 µM] | -5.1% | u | -35.1%
Cc1cc(C)c2nc(N(Cc3cccnc3)C(=O)Cc3ccccc3)sc2c1 | 35.1% | -3.6%[59 µM] | -3.6% | x | -7.2%
C=CCn1c(OCc2ccccc2)n[nH]c1=S | u | 8.91µM* | 3.16µM* | -4.1% | -17.0%
CCN1CCN(C(c2ccc(C(F)(F)F)cc2)c2ccc3cccnc3c2O)CC1 (centres undefined) | u | 2.51µM* | 50.1µM* | -22.5% | 28.2µM*
COC(=O)[C@@]1(Cc2ccc(OC)cc2)[C@H]2c3cc(C(=O)N4CCCC4)n(Cc4cc(F)cc5c4OCOC5)c3C[C@H]2CN1C(=O)c1ccccc1 | x | x | x | 12.1% | x
O=C(O)CCCCCCNS(=O)(=O)c1ccccc1 | 25.1% | 21.2% | 8.4% | -4.1% | u
Cn1cccc1C(=O)N/N=C/c1c(Cl)cccc1Cl | 2.8% | 8.9% | -6.1% | 15.2% | -20.4%
O=C(c1ccco1)N1CCN(C(c2ccccc2)c2nnnn2Cc2cccs2)CC1 (centres undefined) | 8.6% | u | -26.7% | 79.4µM* | u
Cc1ccc(NC(=O)Cn2nc(Cc3ccncc3)c3ccccc3c2=O)c(Cl)c1 | 62.1% | -39.0%[59 µM] | u | x | 70.8µM*
CN(C)c1ccc(NC(=O)CN2CCN(CC(=O)Nc3ccc(Br)cc3)CC2)cc1 | 20.3%[57 µM] | 8.91µM* | -22.6% | x | -14.7%
Cc1nn(CCOc2cccc(Cl)c2)c(C)c1[N+](=O)[O-] | 44.6% | 65.9% | 21.2% | -3.4% | 11.8%
CCN(CC)CCn1c(NCc2ccc(C)o2)nc2ccccc21 | 6.1% | 50.1µM* | u | 3.8% | u
C=CCOc1ccc(/C=C2\SC(=S)N(NS(=O)(=O)c3ccc(C)cc3)C2=O)cc1 | u | 14.7%[2.33 µM] | 50.1µM* | -3.4% | 39.8µM*
CN(CCCc1cnc[nH]1)C(=S)NCCCN(Cc1ccc(Cl)cc1)c1ccc(Br)cn1 | u | x | 31.6µM* | x | x
CCOc1ccc(NC(=O)N2CCC(n3c(=O)[nH]c4ccccc43)CC2)cc1 | 38.7% | -6.3% | -15.0% | 13.7% | -1.1%
COc1ccc(-c2nn(Cc3ccccc3)cc2C(=O)N2CCN(c3ncccn3)CC2)cc1OC | 36.6% | u | -12.4% | x | 7.4%
Cc1cc(-c2ccc(C)c(S(=O)(=O)NCc3cccs3)c2)on1 | 53.3% | -5.3%[59 µM] | -6.2% | x | 5.1%
CCn1c(SC(C)C(=O)NC2CCCC2)nc2cc(S(N)(=O)=O)ccc21 (centres undefined) | 35.2% | u | -5.7% | x | -6.9%
COc1ccccc1N1CCN(C(=O)c2cc(-c3ccccc3O)on2)CC1 | -18.7% | -12.5% | -11.2% | -3.1% | -4.5%
CC(=O)Nc1ccc(NC(=O)CSC2=NS(=O)(=O)c3cc(Cl)ccc3N2)cc1 | 6.1% | 10µM* | -13.8% | x | -30.2%
COc1ccc(OC)c(S(=O)(=O)NCC(c2ccc(N(C)C)cc2)N2CCOCC2)c1 (centres undefined) | 8.1% | 0.8%[12.7 µM] | -22.8% | x | -19.3%
COc1ccc(NC(=O)CC(NCCc2ccccc2)C(=O)O)c(OC)c1 (centres undefined) | -4.6% | 28.2µM* | 4.47µM* | -16.7% | -29.8%
COc1ccc(S(=O)(=O)N2CCCCC2)cc1 | 37.3% | 25.1%[59 µM] | -4.2% | 0.3% | 10.3%
SMILES | HP1b chromo inh | G9a block | JMJD2A Tudor inh | Sfp inh | BAZ2B block
N#Cc1cc2ccccc2n2nnnc12 | 16.7% | 50.1µM* | 0.0% | 6.2% | -10.4%
Cc1cc(C)n2c(Nc3ccc4c(c3)OCCO4)c(-c3ccc(Cl)cc3)nc2n1 | 8.9% | 1.4%[59 µM] | u | x | -4.2%
COc1cccc(N2CCN(C(=O)CN3CCSc4ccc(S(=O)(=O)N(C)C)cc43)CC2)c1 | 6.4%[57 µM] | 1.6%[59 µM] | -28.8% | x | -27.1%
O=C(c1ccc(COc2ccc3ccccc3c2)o1)N1N=C(C(F)F)CC1(O)C(F)F (centres undefined) | 34.1% | 4.0% | -11.1% | 31.6µM* | 3.6%
CC1CCCN(c2ccc(C(=O)Nc3ccc4c(c3)OCO4)cc2[N+](=O)[O-])C1 (centres undefined) | u | 22.4µM* | u | 10.2% | u
Cc1cc(-c2ccccc2)nc(N/N=C/c2ccc(O)cc2)n1 | 12.6% | 2.3%[0.501 µM] | -24.9% | x | -30.6%
S=c1[nH]nc(COc2ccccc2)n1/N=C/c1ccco1 | -14.0% | -115.8% | 17.8µM* | -26.5% | u
CCCn1c(Nc2nc3ccccc3n2C)nc2ccccc21 | 34.2% | -0.6% | 56.2µM* | u | 8.91µM*
CN(C)CCN(C(=O)c1ccc2ccccc2c1)c1nc2c(F)cc(F)cc2s1 | -15.7%[57 µM] | 50.1µM* | u | -2.8% | -23.4%[57.1 µM]
O=C(CN1CCCN(Cc2ccc(F)cc2)S1(=O)=O)NCc1ccccc1Cl | 38.4% | u | 12.1% | x | -2.3%
O=C(CSc1nnnn1C1CCCCC1)N1CCCC1 | 8.7% | -2.6% | -5.0% | 1.0% | 12.6%
O=C(NC1CCCC1)c1ccc(COc2ccccc2Br)o1 | 44.4% | 60.3% | -3.2% | 6.6% | 0.0%
COc1ccc(NC(=O)NCCN2CCc3ccccc3C2)cc1 | 15.6% | u | 20µM* | -9.0% | 1.6%
O=C(Nc1nc(-c2ccco2)cs1)c1ccccc1 | -30.0% | u | u | u | 56.2µM*
COc1ccc(CCNC(=O)c2c(Nc3ccccc3C)sc(C(=O)c3ccccc3)c2N)cc1OC | 0.5% | 8.91µM* | u | x | u
COc1ccc(-c2csc(=Nc3ccccc3)n2CCO)cc1F | u | 15.8µM* | 39.8µM* | x | 50.1µM*
CCCCC/C=C\C/C=C\C/C=C\CCCCC(N)=O | x | x | x | -2.9% | x
Cc1ccc(/C=[N+](\[O-])c2ccc(N(C)C)cc2)c2nsnc12 | 28.2µM* | 8.91µM* | 25.1µM* | -65.2% | 31.6µM*
O=C(O)c1ccc(COc2ccc(/C=N/NC(=O)c3cccs3)cc2)cc1 | 2.5% | 10µM* | -24.4% | 7.6% | -28.7%
COC(=O)c1[nH]c2cc(OC)c(OC)cc2c1NC(=O)CN1C[C@H]2C[C@@H](C1)c1cccc(=O)n1C2 | 44.9% | 0.1%[0.501 µM] | -11.0% | x | 9.6%
CCOc1ccccc1CNCCCSc1nnnn1C | 26.3% | -0.8%[59 µM] | -7.6% | x | -10.9%
CCOC(=O)c1c(C)[nH]c(C=Nc2ccc(OC)cc2)c1O | -5.2% | -8.7%[59 µM] | u | 9.5% | -35.8%
CC(C)NC(=O)c1ccc2c(=O)n(Cc3ccco3)c(=S)[nH]c2c1 | 34.6% | -0.3%[59 µM] | -1.8% | -16.0% | 10.6%
CCOc1ccc(NC(=O)C(Cc2ccccc2)N2C(=O)c3cccc4cccc(c34)C2=O)cc1 (centres undefined) | 21.4% | u | -16.8% | 9.8% | 1.2%
